Structures are written as SMILES. Inconclusive results are not listed. Entries that show only a call come without a potency. The source made the active and inactive calls. The call rests on the fitted dose curve; in most records, active means well fitted inhibition curve with a large enough effect; inconclusive means small, poorly fitted or top-dose-only effect; inactive means no such curve, though single readings can be large or run the other way. *1 amine or outer side, *2 acyl side, *3 side chain or, on linkers, in order; H or OH if unused. Where a SMILES comes first, the peptide text is derived from it. Bridges are numbered along the chain shown (N, C = ends). [ ]: non-standard residue; d: D form. X6 = O=C(CCC[*:2])[*:1]
Potency means the concentration at half of the fitted maximal effect.

A short description of this assay: Primary qHTS for inhibitors of nuclear receptor binding SET domain protein 2 (NSD2) in an RCH-ACV wild type WT cells (2C) (AID 1645877). Further: nearly all actives have a fitted effect of over 70% in size. The following applies: RCH-ACV (leukaemia line) NSD2 WT (2C) viability, CellTiter-Glo, 72 h; series mostly up to 44.9 µM.
In the case of `C[C@@H]1C(=O)O[C@H]2CC34[C@H]5C[C@@H](C(C)(C)C)C36[C@@H](OC(=O)[C@@H]6O)O[C@@]4(C(=O)O5)[C@]21O` (stereo not given in full), the Potency entry was “inactive”.
Still for that read-out and setting: under `COc1c2c(c(C)c3c1C(=O)OC3)O[C@@]1(C)C[C@@H](O)[C@]34O[C@](OC)(CC[C@]3(C)[C@H]1C2)OC4(C)C` stands “inactive”; under `CC1=CCC2C(C)(CO)CCCC2(C)C1CC12OC1C(O)C(CO)=CC2O` (stereo not given), “inactive”.
Same read-out and setting: the entry for `CC(=O)N[C@H](Cc1ccc(O)cc1)C(=O)N[C@H](CCCN=C(N)N)C(=O)N[C@H](Cc1ccccc1)C(N)=O` (Ac-[dY]-[dR]-[dF]-NH2) is “inactive”.
On to `C[C@H]1[C@H](C)CC[C@]2(C(=O)O[C@@H]3O[C@H](CO)[C@@H](O)[C@H](O)[C@H]3O)CC[C@]3(C(=O)O)C(=CCC4[C@@]5(C)CC[C@H](O[C@@H]6O[C@H](CO)[C@@H](O)[C@H](O)[C@H]6O)C(C)(C)C5CC[C@]43C)[C@H]12` (stereo not given in full), for which the activity change, negative = cell killing was -8.94% [at 9.23 µM] (inactive).
Take `C=C1CC[C@H]2[C@@H](/C=C(\C)C(=O)[C@@]3(OC(C)=O)C[C@H](C)[C@H](OC(C)=O)[C@@H]3[C@H]1OC(C)=O)C2(C)C`: the Potency entry was “inactive”.
Still for that read-out and setting: under `CC(C)C1=CC2=CCC3[C@](C)(CCC[C@@]3(C)C(=O)O)C2CC1O` (stereo not given in full) stands “inactive”; under `C=CCc1ccc(O[C@@H]2O[C@H](CO[C@@H]3O[C@H](CO)[C@@H](O)[C@H](O)[C@H]3O)[C@@H](O)[C@H](O)[C@H]2O)c(O)c1`, “inactive”.
Still for that read-out and setting: the entry for `C[C@H]1CC[C@@]2(OC1)O[C@H]1CC3C4CC=C5C[C@H](O)C[C@@H](O[C@@H]6O[C@@H](C)[C@H](O)[C@@H](O)[C@H]6O[C@@H]6O[C@@H](C)[C@H](O)[C@@H](O)[C@H]6O)[C@]5(C)C4CC[C@]3(C)[C@H]1[C@@H]2C` (stereo not given in full) is “inactive”.
On the same count and under the same terms, under `CC1=C2C(=O)C=C(CO)[C@@H]2[C@H]2OC(=O)[C@H](C)[C@@H]2[C@@H](O)C1` stands “inactive”; under `COC(=O)[C@@H]1C2CC3c4[nH]c5ccccc5c4CCN3CC2CC[C@@H]1O` (stereo not given in full), “inactive”.
For the molecule `CC[C@H](C)[C@@H]1NC(=O)[C@H](Cc2ccc(OC)cc2)NC(=O)CCCSC[C@@H](C(=O)N2CCC[C@H]2C(=O)N[C@@H](CC(C)C)C(=O)NCC(N)=O)NC(=O)[C@H](CC(N)=O)NC(=O)[C@H](CCC(N)=O)NC1=O` (Y(Me)IQNCPLG-NH2; linker N-5 via X6), the Potency entry is “inactive”.
With `C=CC(C)(O)CC/C=C(\C)C(=O)OCC1OC(OC2CCC3(C)C(CCC4(C)C3CC=C3C5CC(C)(C)C(O)CC5(C(=O)O)CCC34C)C2(C)C)C(O)C(OC2OC(CO)C(O)C(OC3OC(CO)C(O)C(OC4OC(COC5OC(CO)C(O)C(O)C5O)C(O)C(O)C4O)C3O)C2O)C1O` (stereo not given), the activity change, negative = cell killing is 4.93% [at 9.23 µM] (inactive).
Take `CC1(C)CC[C@]2(C(=O)O)CC[C@]3(C)C(=CCC4[C@@]5(C)CC[C@H](O[C@@H]6O[C@H](C(=O)O)[C@@H](O)[C@H](O)[C@H]6O)C(C)(CO)C5CC[C@]43C)C2C1` (stereo not given in full): the Potency result was “inactive”.
Still for that read-out and setting: the entry for `C=C1CC2C3(C)C(OC(C)=O)CC(=O)OC(C)(C)C3C(O)C(OC(C)=O)C2(C)C2C(=O)OC(C)C(=O)C12C` (stereo not given) is “inactive”; for `CCC[C@@H]1C[C@@H](C(=O)N[C@@H]([C@H]2O[C@H](SC)[C@H](O)[C@@H](O)[C@@H]2O)[C@@H](C)O)N(C)C1` it is “inactive”; for `CC1=CC(=O)CC(C)(C)C1CCC(C)OC1OC(COC(=O)c2cc(O)c(O)c(O)c2)C(O)C(O)C1O` (stereo not given) it is “inactive”.
For `COC1CC(OC2CCC3(C)C(=CCC4C3CCC3(C)C(C(C)O)CCC43O)C2)OC(C)C1OC1OC(C)C(OC2OC(COC3OC(COC4OC(CO)C(O)C(O)C4O)C(O)C(O)C3O)C(O)C(O)C2O)C(OC)C1O` (stereo not given), the outcome was “inactive [at 9.23 µM]”.
As for `CC(=O)O[C@@]1(C)C[C@@H](O)[C@]2(O)C=CO[C@@H](O[C@@H]3O[C@H](CO)[C@@H](O)[C@H](O)[C@H]3O)[C@@H]21`, the Potency entry is “inactive”.
Still for that read-out and setting: the entry for `COc1ccc(/C=C/C(=O)O[C@@H]2[C@@H](OC(C)=O)[C@@H](OC(C)=O)[C@H](O[C@H]3[C@@H]4C=CO[C@@H](O[C@@H]5O[C@H](CO)[C@@H](O)[C@H](O)[C@H]5O)[C@@H]4[C@@]4(CO)O[C@@H]34)O[C@H]2C)cc1O` is “inactive”.
The same measure, in the same setting: under `C[C@@H]1CC[C@H]2C(C)(C)[C@H](O)[C@H](O)C[C@]2(C)[C@@]12Cc1c(O)cc3c(c1O2)CNC3=O` stands “inactive”; under `COc1ccc2c(c1)O[C@H](O[C@@H]1O[C@H](CO)[C@@H](O)[C@H](O)[C@H]1O)C(=O)N2`, “inactive”; under `C[C@H]1C[C@H]2[C@@H]3CCC4=CC(=O)C=C[C@]4(C)[C@@]3(F)[C@@H](O)C[C@]2(C)[C@@]1(O)C(=O)COP(=O)(O)O`, 0.0578 µM (active).
Consider `CC1(CCC(=O)O)C(=O)C=CC23CC4CC(OC4(C)C2O)C13` (stereo not given), for which the Potency result is “inactive”.
The same measure, in the same setting: the entry for `CCC(NC(=O)CC(NC(=O)C(CO)NC(=O)C(CC)NC(=O)c1ccc[nH]1)c1ccccc1)C(=O)O` (stereo not given) is “inactive”.
On to `CC(C)(O)C1CC=C(C(=O)OCC2OC(Oc3c(O)cc(C(=O)O)cc3O)C(O)C(O)C2O)CC1` (stereo not given), for which the Potency entry was “inactive”.
Regarding `CC(=O)Oc1cc2c(s1)CCN([C@H](C(=O)C1CC1)c1ccccc1F)C2`, the Potency entry was “inactive”.
The same measure, in the same setting: under `COc1ccc2c3c1O[C@H]1C[C@@H](O)C=C[C@@]31CCN(C)C2` stands “inactive”; under `COc1cc(N2CCC(O)CC2)ccc1Nc1cc(Nc2ccccc2S(=O)(=O)C(C)C)c2cc[nH]c2n1`, “inactive”; under `C[C@H]1[C@H](C)CC[C@]2(C(=O)O)CC[C@]3(C(=O)O)C(=CCC4[C@@]5(C)CC[C@H](O[C@@H]6O[C@H](C)[C@@H](O)[C@H](O)[C@H]6O)C(C)(C)C5CC[C@]43C)[C@H]12` (stereo not given in full), “inactive”.
Take `CC(C)(O)CNc1nc(Nc2ccnc(C(F)(F)F)c2)nc(-c2cccc(C(F)(F)F)n2)n1`: the Potency was 20.9 µM (active).
On to `C=CC1C(O[C@@H]2O[C@H](CO)[C@@H](O)[C@H](O)[C@H]2O)OC=C(C(=O)OC)C1Cc1nccc2c1[nH]c1ccccc12` (stereo not given in full), for which the Potency entry was “inactive”.
On the same count and under the same terms, under `Nc1ccn([C@@H]2C(F)=C(CO)[C@@H](O)[C@H]2O)c(=O)n1` stands 0.332 µM (active); under `C[C@@H]1C(=O)O[C@H]2[C@H]1CC[C@@]1(C)C(=O)C=C[C@](C)(O)[C@H]21`, “inactive”.
Same read-out and setting: the entry for `COc1cc(C)c(C(=O)O[C@H]2[C@@H](O)[C@H](n3ccc(=O)[nH]c3=O)O[C@@H]2CO)c(OC)c1` is “inactive”.
Same read-out and setting: under `Cn1c(=O)c2nc(/C=C/c3cccc(Cl)c3)n(C)c2n(C)c1=O` stands “inactive”.
`COC(=O)C1=COC(OC2OC(CO)C(O)C(O)C2O)C2C1CC(OC(=O)C(O)CC(=O)O)C2C` (stereo not given): the Potency entry was “inactive”.
`CC(=O)O[C@H]1[C@H](Oc2ccccc2COC(=O)C2(O)C=CCCC2=O)O[C@H](CO)[C@@H](O)[C@@H]1O` (stereo not given in full): the Potency is 7.09 µM (active).
The same measure, in the same setting: the entry for `N#CCc1ccc(O)cc1O[C@@H]1O[C@H](CO)[C@@H](O)[C@H](O)[C@H]1O` is “inactive”; for `CCC(C)(O)C(O)C(=O)OCc1ccc(O[C@@H]2O[C@H](CO)[C@@H](O)[C@H](O)[C@H]2O)c(OC)c1` (stereo not given in full) it is “inactive”.

Values taken from PubChem BioAssay (NCATS).
